Measurements published in PubChem BioAssay.
Active and inactive are the calls of the source.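 The calls were made as follows: active = inhibition over a set limit, the all-compound mean plus 3 SD, in both replicate runs; inconclusive = over that limit in just one replicate run; inactive = at or under that limit in both runs.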

experiment: inhibitors of the yeast RAM network, pilot screen, dse1pr::URA3 reporter, 5-FOA selection (AID 869);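 also: 0% = DMSO wells with no growth and 100% = 10 µM 1-NA-PP1 with full growth; RAM network block rescues cells from 5-FOA so hits raise OD615 growth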; conditions: S. cerevisiae dse1pr::URA3 5-FOA growth, OD615, 2 d; at 10 µM; stronger effect = higher value; strain carries analog-sensitive mutant Cbk1 kinase

inhibition, inactive:
CCN1C(=O)CSc2ccc(C(=O)OC)cc21 1.39%
CN(C(=O)c1ccc(=O)[nH]c1)C1(C(=O)NC2CCCCC2)CCCCC1 0.78%
CCN1CCCC1CNC(=O)Cn1cnc2sc(C)c(S(=O)(=O)N3CCC(C)CC3)c2c1=O (stereo unspecified) 2.9%
CC1(C)CC(=O)c2cc(C(=O)N3CCN(CCO)CC3)c(=O)n(-c3ccc(Cl)cc3)c2C1 1.81%
CCOc1cc(/C=N/n2cnnc2)ccc1OCC(=O)Nc1ccccc1OC 1.91%
Cc1c(NC2=C(Cl)C(=O)N(c3ccccc3)C2=O)c(=O)n(-c2ccccc2)n1C 1.42%
CCOC(=O)COc1cc2c(C(=O)OCC)c(C)oc2cc1Br 1.04%
Cc1ccc(NC2=CC(=O)CC(c3ccco3)C2)c(N)c1 (stereo unspecified) 0.07%
Cc1ccc(-c2nn3c(C)nnc3s2)cc1NC(=O)c1ccco1 2.53%
CCCCn1c(C(C)NC(=O)COC)nc2ccccc21 (stereo unspecified) 1.94%
CCCCNC(=O)CS(=O)Cc1nc(-c2cccs2)oc1C (stereo unspecified) 1.57%
COc1ccc(-c2noc(Cc3ccccc3OC)n2)cc1 1.83%
O=C(NC1CCCCCC1)C1CCN(S(=O)(=O)c2cccc3cccnc23)CC1 -0.605%
Cc1ccsc1C1C2=C(CC(C)(C)CC2=O)Nc2ncnn21 (stereo unspecified) 1.98%
O=C(OC1CCCCC1)c1ccc(NC(=O)c2ccco2)cc1 0.87%
Cc1c(NC(=O)Oc2ccccc2)sc(=S)n1C 1.32%
